Screening results deposited in PubChem BioAssay by The Scripps Research Institute Molecular Screening Center.
The list is not random: actives were taken first. Their share in the collection is about 4.2%.
DAX1 inh – DAX1 (NR0B1) inhibitors on StAR promoter, primary screen, cell-based, luminescence, SF-1 (NR5A1), full-length DAX-1; HEK293T StAR-luciferase reporter, SF-1/DAX-1 repression relief; inhibition, % at 6.8 µM; actives 1.1% (n = 370,000);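 active = inhibition above the mean over all tested compounds plus 3 SD, cut at about 3.6% in these data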;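 note: higher inhibition means more luminescence from relief of DAX-1 repression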
hgDAF-12 ag – H. glycines DAF-12 receptor agonists, primary screen, cell-based, luminescence, HEK293, GAL4 fusion, UAS-luciferase; HEK293 GAL4-hgDAF12 UAS-luciferase reporter, agonist luminescence; normalized to butyrate control; Nuclear hormone receptor DAF-12 (Heterodera glycines), GAL4 fusion; activation, % at 6.8 µM; AID 687014, 2013; actives 1.8% (n = 370,000);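 active = activation above a cutoff set at the mean of all screened compounds plus 3 SD, cut at about 10% in these data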
SMARCA2 activ – SMARCA2 (BRM) function activators, primary screen, cell-based, luminescence, high throughput; activation, % at 9.1 µM; actives 1% (n = 370,000); MG213 cells, MMTV-luciferase reporter, dexamethasone, overnight; in the data active = activation above about 7.8%
hcDAF12 agonist – H. contortus DAF-12 nuclear receptor activators, primary screen, cell-based, luminescence, HEK293, lit1-tk-luc reporter; activation, % at 6.8 µM; AID 652067, 2013; actives 1.4% (n = 370,000); HEK293 hcDAF-12 lit1-tk-luc reporter; 0% DMSO, 100% Δ7-dafachronic acid;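 active = activation above the mean of all tested compounds plus 3 SD, cut at about 5.5% in these data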
ssDAF12 agonist – S. stercoralis DAF-12 nuclear receptor activators, primary screen, cell-based, luminescence, HEK293, GRIP1 co-expression, lit1-tk-luc. HEK293 ssDAF-12/GRIP1 lit1-tk-luc reporter; % of 3 µM dafachronic acid response. activation, % at 6.8 µM. actives 1% (n = 370,000);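 active = activation above the mean over all tested compounds plus 3 SD, cut at about 0.9% in these data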
DAX1 inh confirm – DAX1 (NR0B1) inhibitors relieving SF-1 repression, confirmation, cell-based, luminescence, HEK293T, full-length DAX-1, SF-1 activated StAR promoter; shares compounds with DAX1 inh; HEK293T StAR-promoter luciferase reporter, SF-1/DAX-1 repression; inhibition, % at 6.8 µM; actives 87% (n = 2,400); AID 652134, 2013;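 active = inhibition above the average of every tested compound plus 3 SD, cut at about 3.8% in these data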
Target sequence (P51843 whole entry, looked up): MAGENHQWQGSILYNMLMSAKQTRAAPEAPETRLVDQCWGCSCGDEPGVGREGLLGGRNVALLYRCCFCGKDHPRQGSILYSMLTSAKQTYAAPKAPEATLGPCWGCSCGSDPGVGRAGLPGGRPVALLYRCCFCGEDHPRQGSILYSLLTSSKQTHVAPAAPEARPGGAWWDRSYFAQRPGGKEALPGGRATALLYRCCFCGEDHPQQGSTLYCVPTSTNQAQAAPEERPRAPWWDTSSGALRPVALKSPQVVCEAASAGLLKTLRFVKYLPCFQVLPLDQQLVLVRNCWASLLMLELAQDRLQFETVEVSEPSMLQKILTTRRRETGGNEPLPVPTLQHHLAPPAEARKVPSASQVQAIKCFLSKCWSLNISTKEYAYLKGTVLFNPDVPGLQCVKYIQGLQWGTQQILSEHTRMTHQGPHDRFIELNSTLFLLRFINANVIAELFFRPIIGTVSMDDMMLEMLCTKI
SF1 AF2mut Luc – StAR reporter signal changes without DAX1, counter-screen for DAX1 inhibitor project, cell-based, luminescence, AF-2 mutant SF-1, transactivation; shares compounds with DAX1 inh; HEK293 StAR-luciferase, SF-1 AF2 mutant; inhibition, % at 6.8 µM; actives 78% (n = 2,400);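 active = inhibition above the mean of all tested compounds plus 3 SD, cut at about 3% in these data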
LXR ag – LXR agonists, Gal4 luciferase reporter, confirmation, counter-screen for hcDAF-12 agonist project, cell-based, luminescence, HEK293, H. contortus campaign. activation, % at 6.8 µM. 3,400 tested, under 10 active. shares compounds with hcDAF12 agonist. HEK293 Gal4-LXR tk-luc reporter, 24 h; normalized: DMSO 0%, positive control 100%;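 active = mean percent activation of the reporter above a cutoff set as the average over tested compounds plus their standard deviation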
hcDAF12 ag – H. contortus DAF-12 receptor agonists, confirmation, cell-based, luminescence, HEK293, lit1-tk-luc, triplicate | activation, % at 6.8 µM | AID 743032, 2013 | shares compounds with hcDAF12 agonist | HEK293 hcDAF-12 lit1-tk-luc reporter; % of Δ7-dafachronic acid response | actives 61% (n = 3,400);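 active = mean activation across triplicate tests above the threshold derived from the earlier primary screen, cut at about 5.5% in these data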
Of the large screens only hits and unclear results are named; the others gave an inactive call (follow-up assays come after a bar, where shown).

O=C(Nc1cccc(O)c1)C(=O)Nc1ccccn1	DAX1 inh 6.1, hcDAF12 agonist 8.2 | DAX1 inh confirm 10.0 | SF1 AF2mut Luc 5.6 | LXR ag inactive | hcDAF12 ag inactive
Cc1cc([N+](=O)[O-])nn1CC(=O)N(C)Cc1ccccc1	none
COc1ccc(C(=O)NCCSc2ccccc2)cc1	DAX1 inh 5.1, hgDAF-12 ag 11.9, hcDAF12 agonist 7.4 | DAX1 inh confirm 12.3 | SF1 AF2mut Luc 5.2 | LXR ag inactive | hcDAF12 ag 6.5
COc1ccc(-c2cc3ccccc3c(=O)o2)cc1	DAX1 inh 7.7, hgDAF-12 ag 25.3, hcDAF12 agonist 12.2, ssDAF12 agonist 2.2 | DAX1 inh confirm 13.3 | SF1 AF2mut Luc 6.6 | LXR ag inactive | hcDAF12 ag 11.0
CC1=C(C(=O)N(C(C)C)C(C)C)CC(CC(=O)NCCc2ccccn2)C(=O)N1Cc1ccc(C(C)(C)C)cc1 (stereo unspecified)	none
O=C(C[C@@H]1CC[C@@H]2[C@H](COC[C@@H](O)CN2Cc2cc(F)ccc2F)O1)NCc1ccc(F)cc1	none
Cc1ccc2c(c1)N(CCCC(=O)NCc1ccc(F)cc1)C(=O)CO2	none
Cc1ccc(SCc2ccc(C(=O)Nc3cccc([N+](=O)[O-])c3C)cc2)cc1	none
CCCCNC(=O)O[C@H]1CC[C@@]23CCCN2C(=O)CCC[C@H]3[C@H]1CCC	none (no result: DAX1 inh, SMARCA2 activ)
O=C(NCCc1ccc(F)cc1)c1ccc(Sc2ccccc2Cl)c([N+](=O)[O-])c1	none
C/C(=N\NC(=O)c1cccs1)c1c(O)cc(C)oc1=O	DAX1 inh 6.9, hgDAF-12 ag 12.3, hcDAF12 agonist 6.6, ssDAF12 agonist 1.1 | DAX1 inh confirm inactive | SF1 AF2mut Luc inactive | LXR ag inactive | hcDAF12 ag inactive
Cc1ccc(SCC(=O)OCC(=O)NCCCc2ccccc2)cc1	none
CC(=O)Nc1ccc(/C=N/Nc2nc3ccccc3s2)cc1	DAX1 inh 5.6, hgDAF-12 ag 24.3, hcDAF12 agonist 17.7, ssDAF12 agonist 3.3 | DAX1 inh confirm 15.1 | SF1 AF2mut Luc 9.9 | LXR ag inactive | hcDAF12 ag 21.9
OC1(C#Cc2c(-c3ccsc3)sc3ccccc23)CCCCC1	none
COc1ccc(-c2cc(=O)c3c(O)c(OC)c(O)cc3o2)cc1	DAX1 inh 5.1, hcDAF12 agonist 6.7, ssDAF12 agonist 1.3 | DAX1 inh confirm 15.9 | SF1 AF2mut Luc 8.3 | LXR ag inactive | hcDAF12 ag inactive
O=C(NCCc1c[nH]c2ccccc12)C(=O)NCC1OCCCN1S(=O)(=O)c1ccc(F)cc1 (stereo unspecified)	none
CCN1CCCCC(NC(=O)c2ccccc2C)C1=O (stereo unspecified)	none
Cc1cc(C(=O)COC(=O)C2=COCCO2)c(C)n1-c1cccc(F)c1	DAX1 inh 9.3, hgDAF-12 ag 10.9, hcDAF12 agonist 7.2, ssDAF12 agonist 1.0 | DAX1 inh confirm 13.2 | SF1 AF2mut Luc 4.0 | LXR ag inactive | hcDAF12 ag inactive
CCCCNC(=S)N(CCCO)Cc1cc2cc3c(cc2[nH]c1=O)OCCO3	none
CN1CCN(c2nc(-c3cccnc3)nc3ccccc23)CC1	none
c1ccc(-c2cn3c(n2)-c2ccccc2C3)cc1	DAX1 inh 5.7, hgDAF-12 ag 14.5, hcDAF12 agonist 21.4, ssDAF12 agonist 3.8 | DAX1 inh confirm 11.3 | SF1 AF2mut Luc 5.8 | LXR ag inactive | hcDAF12 ag 22.1
COc1ccc(/C=N/Nc2nc3ccccc3s2)cc1O	DAX1 inh 8.6, hgDAF-12 ag 19.7, hcDAF12 agonist 17.9, ssDAF12 agonist 3.2 | DAX1 inh confirm 20.9 | SF1 AF2mut Luc 8.1 | LXR ag inactive | hcDAF12 ag 19.2
CCOc1nc(-c2ccc(Cl)cc2Cl)ccc1C#N	none
Fc1ccc(-c2nnn3c2nc(NCc2ccccc2)c2ccccc23)cc1	none
Fc1ccc(-c2nnc(-c3ccc4ccccc4c3)o2)cc1	DAX1 inh 7.0, hgDAF-12 ag 20.3, hcDAF12 agonist 8.0, ssDAF12 agonist 2.1 | DAX1 inh confirm 10.5 | SF1 AF2mut Luc 5.2 | LXR ag inactive | hcDAF12 ag 12.3
O=C(NCCOc1ccccc1)c1ccccc1NC(=O)C1CCCO1 (stereo unspecified)	DAX1 inh 5.6, hgDAF-12 ag 10.9, hcDAF12 agonist 9.0 | DAX1 inh confirm 8.3 | SF1 AF2mut Luc 7.3 | LXR ag inactive | hcDAF12 ag 10.4
C[C@H]1[C@@H](NC(=O)/C=C/c2ccccc2)CC[C@@]23CCCN2C(=O)CCC[C@@H]13	none (no result: DAX1 inh, SMARCA2 activ)
Cc1ccsc1/C=N/Nc1nc2ccccc2s1	DAX1 inh 7.1, hgDAF-12 ag 20.3, hcDAF12 agonist 20.8, ssDAF12 agonist 5.5 | DAX1 inh confirm 15.8 | SF1 AF2mut Luc 12.7 | LXR ag inactive | hcDAF12 ag 22.8
Cc1occc1-c1nnc(SCC(=O)Nc2ccc3ncccc3c2)n1-c1ccccc1	none
COC(=O)[C@]12CCCCC=C1N(Cc1cccc3ccccc13)C(=O)[C@H](CC(=O)N1CCN(C(=O)c3ccco3)CC1)C2	none
